Experimental data from PubChem BioAssay AID686996 (Broad Institute, 2013).
Several values for one entry are separate records, joined by “and”; a condition that tells them apart may be missing. Equal entries are not always repeated. Out of some 350,000 compounds screened, about 1,900 (0.54%) were called active.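 Rule for the calls: active = mean inhibition across replicates at least about 35%, with every replicate also reaching that limit (limit read from the data); inconclusive = only one of the two criteria met; inactive = neither criterion met.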 For the sample, actives were picked, then their nearest neighbours and some compounds at random. A structure can be active in one record and inactive in another.

These compounds were tested against Caspase-6 (Homo sapiens) (UniProt P55212) (assay: human caspase-6 inhibitors, primary screen, biochemical, VEID-R110 fluorescence, single point, set 2 (AID 686996;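 note: 0% = median of neutral control wells and 100% = no fluorescence left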)). Details: purified caspase-6, Z-VEID-R110 cleavage fluorescence; at 12.5 µM; stronger effect = higher value.
Sequence of Caspase-6 (Homo sapiens) (P55212 24-179 limits assumed): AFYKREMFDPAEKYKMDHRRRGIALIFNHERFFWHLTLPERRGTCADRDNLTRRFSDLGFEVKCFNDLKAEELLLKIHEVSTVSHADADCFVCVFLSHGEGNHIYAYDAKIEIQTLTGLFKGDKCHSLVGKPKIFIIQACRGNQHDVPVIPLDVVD
Sequence of Caspase-6 (Homo sapiens) (P55212 194-293 limits assumed): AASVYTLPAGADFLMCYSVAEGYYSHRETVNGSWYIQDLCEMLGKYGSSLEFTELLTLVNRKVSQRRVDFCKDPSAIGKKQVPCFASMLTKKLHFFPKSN

How did the inhibition turn out when C[C@@H]1CN([C@H](C)CO)C(=O)c2cc(-c3cccc(C#N)c3)cnc2O[C@H]1CN(C)C(=O)C1CCC1 was run?
The inhibition was -1.37% (inactive).

CC(Oc1ccc2c(-c3ccccc3)cc(=O)oc2c1)C(=O)NC(Cc1c[nH]c2ccccc12)C(=O)O (stereo not drawn) was tested. Which inhibition did it give?
The inhibition was 5.42% (inactive).

Which inhibition does the source give for Cc1cc(/C=C2/SC(=O)N(CC(=O)OC(C)C)C2=O)c(C)n1C here?
The inhibition was 1.11% (inactive).

With O=S(=O)(N[C@H]1CC[C@@H](CCNS(=O)(=O)c2ccccc2Cl)O[C@@H]1CO)c1ccccc1 as the compound, how does the inhibition read?
Its inhibition is 1.46% (inactive).

Which inhibition does the source give for O=C(O)c1cc(S(=O)(=O)Nc2ccc3cn[nH]c3c2)ccc1Br here?
Its inhibition is 43.4% (active).

How did the inhibition turn out when COc1ccc2nc(-c3ccccn3)ccc2c1 was run?
Its inhibition is -1.05% (inactive).

With Cc1ccc(S(=O)(=O)N(C)C[C@@H]2Oc3c(NS(C)(=O)=O)cccc3C(=O)N([C@@H](C)CO)C[C@H]2C)cc1 as the compound, how does the inhibition read?
The inhibition was 0.89% (inactive).

With CC(C)(C)[S@](=O)N1Cc2cc(C(=O)N3CCCCC3)nc(-c3cccc(-c4ccccc4F)c3)c2[C@@H]1CCO as the compound, how does the inhibition read?
The inhibition was -3.88% (inactive).

For CCOC(=O)c1ccc(Nc2cc3ccccc3c(=O)[nH]2)cc1, which inhibition is on record?
Its inhibition is 87.8% (active).

For O=C(C[C@H]1CC[C@H]2[C@@H](COC[C@@H](O)CN2CC2CCOCC2)O1)NCc1ccc(Cl)cc1, which inhibition is on record?
Its inhibition is -3.23% (inactive).

How did the inhibition turn out when C[C@H](CO)N1C[C@H](C)[C@H](CN(C)Cc2ccc(C(=O)O)cc2)Oc2ncc(-c3ccccc3)cc2C1=O was run?
The inhibition was -1.47% (inactive).

With COC(=O)C[C@@H]1CC[C@@H]2[C@@H](COc3ccc(NC(=O)C4CCOCC4)cc3C(=O)N2C)O1 as the compound, how does the inhibition read?
The inhibition was -2.32% (inactive).

Which inhibition does the source give for Cc1ccccc1NC(=O)Cn1c(=O)n(CC2CCCO2)c(=O)c2ccccc21 (stereo not drawn) here?
Its inhibition is 6.2% (inactive).

Which inhibition does the source give for Cc1ccccc1-c1ccc2c(c1)O[C@H](CN(C)Cc1ccc(C(=O)O)cc1)[C@@H](C)CN([C@H](C)CO)S2(=O)=O here?
The inhibition was -3.25% (inactive).

With Cc1cc(C)c2nc(-c3ccco3)cc(C(=O)O)c2c1 as the compound, how does the inhibition read?
Its inhibition is 42.1% (active).

How did the inhibition turn out when CCC(=O)N1CCC2(CC1)CN(Cc1ccc(Cl)cc1)[C@@H](CO)c1[nH]c3cc(OC)ccc3c12 was run?
Its inhibition is 1.51% (inactive).

With COc1ccc(NS(=O)(=O)c2ccc(F)cc2F)cn1 as the compound, how does the inhibition read?
Its inhibition is 1.04% (inactive).

How did the inhibition turn out when O=C(Nc1cccc(F)c1)c1coc(=O)c(Br)c1 was run?
The inhibition was 51.7% (active).

How did the inhibition turn out when C[C@@H]1CN([C@@H](C)CO)C(=O)c2cccc(NS(=O)(=O)c3ccc(Cl)cc3)c2O[C@@H]1CN(C)Cc1ccccc1 was run?
Its inhibition is 0.793% (inactive).

For O=C(O)CCn1c(O)c(C=C2N=c3ccccc3=N2)sc1=S, which inhibition is on record?
Its inhibition is 35.5% (active).

Which inhibition does the source give for CC(=O)N1CC2(C1)[C@H](c1ccccc1)[C@@H](CO)N2C(=O)Cc1ccccc1 here?
Its inhibition is 0.826% (inactive).

With CO/N=C(\C(=O)N[C@@H]1C(=O)N2C(C(=O)O)=C(COC(C)=O)CS[C@H]12)c1csc(N)n1 (stereo in doubt) as the compound, how does the inhibition read?
The inhibition was 13.9% (inactive) and 5.09% (inactive) and 37.7% (active).

Which inhibition does the source give for C[C@H](CO)N1C[C@H](C)[C@@H](CN(C)C(=O)Nc2ccc3c(c2)OCO3)OCCCC[C@H](C)Oc2ccc(NS(=O)(=O)c3cn(C)cn3)cc2C1=O here?
The inhibition was -1.24% (inactive).

Cc1ccc(S(=O)(=O)Nc2ccc3c(c2)C(=O)N([C@@H](C)CO)C[C@@H](C)[C@H](CN(C)Cc2ccc(Cl)c(Cl)c2)OCCCC[C@@H](C)O3)cc1 was tested. Which inhibition did it give?
Its inhibition is -0.785% (inactive).

COc1ccc2c3c(n(C)c2c1)[C@@H](CO)N(C)CC31CN(CC2CC2)C1 was tested. Which inhibition did it give?
The inhibition was -5.67% (inactive).

With COc1ccc(Br)cc1/C=N/Nc1ccc(S(=O)(=O)Nc2ccccc2C(=O)O)cc1[N+](=O)[O-] as the compound, how does the inhibition read?
Its inhibition is 49.3% (active).

With CO[C@H]1CN(C)C(=O)c2cc(NC(=O)Nc3c(C)noc3C)ccc2OC[C@@H](C)N(CCC(F)(F)F)C[C@H]1C as the compound, how does the inhibition read?
Its inhibition is -1.87% (inactive).

How did the inhibition turn out when C[C@H](CO)N1C[C@H](C)[C@H](CN(C)S(C)(=O)=O)Oc2ccc(NC(=O)CCCN(C)C)cc2C1=O was run?
Its inhibition is -7.82% (inactive).

COc1ccccc1CNc1nc(Nc2ccccc2Cl)c2sccc2n1 was tested. Which inhibition did it give?
Its inhibition is -1.14% (inactive).

For Clc1ccccc1Nc1nc(NCc2cccs2)nc2ccsc12, which inhibition is on record?
Its inhibition is -2.77% (inactive).

With O=C(C[C@H]1CC[C@@H](NC(=O)c2ccncc2)[C@@H](CO)O1)Nc1ccccc1 as the compound, how does the inhibition read?
Its inhibition is 1.11% (inactive).

How did the inhibition turn out when C[C@@H]1CN([C@H](C)CO)C(=O)c2cc(C#CC3CC3)cnc2O[C@@H]1CN(C)Cc1ccccn1 was run?
The inhibition was -0.477% (inactive).

For CCC(C)CN1C(=O)CN(S(C)(=O)=O)CC1(C)C(=O)Nc1ccc2c(c1)OCCO2 (stereo not drawn), which inhibition is on record?
The inhibition was 39.7% (active).

Which inhibition does the source give for COc1ccc(S(=O)(=O)N2CCC(C(=O)OCC(=O)c3ccccc3)CC2)cc1[N+](=O)[O-] here?
Its inhibition is -8.89% (inactive).

For CCC(=O)N1CCCCN2[C@H](C1)[C@@H](c1ccc(C#CCOC)cc1)[C@@H]2CO, which inhibition is on record?
Its inhibition is -1.73% (inactive).

How did the inhibition turn out when C[C@H](O)C#Cc1ccc2c(c1)O[C@@H](CN(C)Cc1cncnc1)[C@H](C)CN([C@H](C)CO)S2(=O)=O was run?
Its inhibition is -2.4% (inactive).

Which inhibition does the source give for CC=Cc1ccc2n(c1=O)C[C@@H]1[C@@H](CO)[C@H](C(=O)N[C@H](C)c3ccccc3)N(C(=O)c3cnccn3)[C@H]21 (mixture of isomers) here?
Its inhibition is -3.98% (inactive).

For C[C@@H]1CN([C@@H](C)CO)C(=O)Cc2cc(NS(C)(=O)=O)ccc2O[C@H]1CN(C)C(=O)Nc1ccccc1, which inhibition is on record?
Its inhibition is 2.54% (inactive).

For Cc1cc(C(=O)CCC(=O)NNC(=O)c2ccccc2O)c(C)s1, which inhibition is on record?
The inhibition was 4.5% (inactive).

Which inhibition does the source give for O=S(=O)(c1cc(Cl)ccc1Cl)N1CCN(Cc2ccco2)CC1 here?
Its inhibition is 4.43% (inactive).

How did the inhibition turn out when Cc1ccc(S(=O)(=O)N[C@H](CO)C(C)C)cc1 was run?
Its inhibition is 1.4% (inactive).

How did the inhibition turn out when COc1ccc(C#Cc2cccc(-c3nc(C(=O)O)cc4c3[C@@H](CCO)N(S(=O)C(C)(C)C)C4)c2)cc1OC (stereo partly drawn) was run?
Its inhibition is 35.2% (active).

Which inhibition does the source give for O=C(COC(=O)Cc1ccc(Cl)cc1Cl)NCc1ccco1 here?
The inhibition was 3.33% (inactive).
